Compound activity as filed in PubChem.
Most compounds without a hit are left out; they make up all but 11% or so of the library.
RGS12 GoLoco inh – blocks human Gai1 binding to RGS12 GoLoco peptide, red readout; Gai1:RGS12 GoLoco peptide FP, rhodamine, 10 min; Potency, µM (highest dose often 61.6 µM), inactives show top-dose activity, negative = inhibition, most hits filed as inhibitors; P63096; hit rate 0.44% among 230,000; active means well fitted inhibition curve with a large enough effect, not every such curve was filed as active; inactive means no such curve, though single readings can be large or run the other way; further: potency means the concentration at half of the fitted maximal effect; on the % scale 0 is the no-effect control and ±100 the full control effect; nearly all actives have a fitted effect of over 30% in size
HTT cytoprotect – Huntington cell model cytoprotection by ATP luminescence. Potency, µM (doses to about 56.4 µM), for the others: cytoprotection (ATP increase), actives largely listed as activators. PC12 HTT-Q103 induced, cytoprotection, ATP luminescence, 40 h. AID 1471. hit rate 0.14% among 230,000; active means well fitted curve in the direction sought with a large enough effect; inconclusive means small, poorly fitted or top-dose-only effect, or another doubt; inactive means no such curve, though single readings can be large; an effect the other way counts as inactive or inconclusive; further: potency means the concentration at half of the fitted maximal effect; % of control where 0% means no effect; nearly all actives have a fitted effect of over 45% in size
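Quantitative HTS on tebufenozide-induced (100 nM) PC12 cells expressing HTTQ103 exon 1–GFP; compounds tested as a concentration series; survival measured via cellular ATP.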
ALDH1A1 block – inhibitors of human aldehyde dehydrogenase 1A1; P00352; Purified ALDH1A1, NADH fluorescence, propionaldehyde substrate; hit rate 7.3% among 220,000; Potency, µM (series often up to 75.3 µM), for the others: at the top dose activity, negative = inhibition, usual class: inhibitors; AID 1030;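 further: potency means the concentration at half of the fitted maximal effect; plate controls were no enzyme wells and a reference inhibitor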
Target sequence (P00352 whole entry, looked up): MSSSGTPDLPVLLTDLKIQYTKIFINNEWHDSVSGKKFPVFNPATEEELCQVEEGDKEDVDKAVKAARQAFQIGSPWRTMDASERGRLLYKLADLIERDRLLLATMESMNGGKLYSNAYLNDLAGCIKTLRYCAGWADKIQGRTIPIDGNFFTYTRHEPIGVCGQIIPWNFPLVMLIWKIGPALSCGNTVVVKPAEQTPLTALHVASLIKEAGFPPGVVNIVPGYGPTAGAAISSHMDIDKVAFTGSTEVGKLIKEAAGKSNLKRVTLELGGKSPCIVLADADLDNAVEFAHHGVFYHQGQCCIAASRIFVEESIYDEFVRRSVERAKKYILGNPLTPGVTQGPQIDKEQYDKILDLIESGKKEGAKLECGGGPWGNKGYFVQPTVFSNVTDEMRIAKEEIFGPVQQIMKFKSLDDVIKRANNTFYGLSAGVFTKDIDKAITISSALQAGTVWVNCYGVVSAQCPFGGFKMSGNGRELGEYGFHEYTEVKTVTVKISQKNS
HPGD inh – inhibitors of human 15-hydroxyprostaglandin dehydrogenase (HPGD); P15428; purified HPGD, NADH fluorescence kinetic, PGE2 substrate; Potency, µM, inactives show at the top dose activity change, negative = inhibition, most hits filed as inhibitors; hit rate 4.3% among 150,000; AID 894; further: potency means the concentration at half of the fitted maximal effect; on the % scale 0 is the no-effect control and ±100 the full control effect
Target sequence (P15428 whole entry, looked up): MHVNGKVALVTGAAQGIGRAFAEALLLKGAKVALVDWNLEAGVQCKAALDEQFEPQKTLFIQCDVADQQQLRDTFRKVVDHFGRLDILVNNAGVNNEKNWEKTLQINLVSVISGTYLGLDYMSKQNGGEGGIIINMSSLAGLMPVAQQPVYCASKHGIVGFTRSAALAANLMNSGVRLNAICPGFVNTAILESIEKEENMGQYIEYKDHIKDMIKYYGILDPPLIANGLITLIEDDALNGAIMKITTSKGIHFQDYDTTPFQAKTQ
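20 nM HPGD preincubated 15 min at room temperature with compound in 50 mM Tris-HCl pH 8, 0.01% Tween 20. Started with 1 mM NAD+ and 30 uM prostaglandin E2; NADH fluorescence (360/450 nm) read 5 times over 30-s intervals, last minus first.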
HttQ103 aggreg – mutant huntingtin aggregation inhibition; hit rate 1.1% among 220,000; PC12 HttQ103-GFP aggregates, Acumen cytometry, 40 h; Potency, µM (doses to about 46.1 µM), without a hit: at the highest dose activity change, negative = inhibition, hits mostly inhibitors; active means well fitted curve in the direction sought with a large enough effect; inconclusive means small, poorly fitted or top-dose-only effect, or another doubt; inactive means no such curve, though single readings can be large; an effect the other way counts as inactive or inconclusive; further: potency means the concentration at half of the fitted maximal effect; on the % scale 0 is the no-effect control and ±100 the full control effect; nearly all actives have a fitted effect of over 60% in size
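Multiplexed with ATP-based cell death, this channel scores GFP aggregates in PC12 cells expressing inducible HTTex1-Q103-GFP. Induction used 100 nM tebufenozide; compounds were tested in concentration series.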
PNC inhibitor – inhibitors of perinucleolar compartment assembly; PC3M PTB-GFP, PNC prevalence imaging, 16 h; stronger effect = lower value; activity change (PNC), negative = inhibition, % at 10 µM; hit rate 3.1% among 140,000;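 active means readout at or below -70, meaning at least 70% loss of cells showing the perinucleolar compartment, a nuclear body marking cancer cells; inconclusive means readout between -30 and a set limit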;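 further: plate controls were DMSO wells for no effect and camptothecin positive control wells for full effect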
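PC3M cells stably expressing PTB-GFP, 750–1000 cells/well, treated 16 h at 37 °C with compound (23 nl of library stock), in duplicate. After paraformaldehyde fixation and Hoechst stain, imaged at 20x; PNC prevalence scored by image analysis.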
Numbers without * were called inactive; ? = inconclusive; . = not tested or not shown; [ ] = remark or other dose. Unless noted, the call rests on the fitted dose curve; in most records, active means well fitted inhibition curve with a large enough effect (not every such curve was filed as active); inconclusive means small, poorly fitted or top-dose-only effect, or another doubt; inactive means no such curve, though single readings can be large or run the other way.

SMILES | RGS12 GoLoco inh | HTT cytoprotect | ALDH1A1 block | HPGD inh | HttQ103 aggreg | PNC inhibitor
Nc1nnc(-c2ccc(Cl)c([N+](=O)[O-])c2)s1 | 4% | . | 28µM* | . | -5% | .
Cc1ccc(-n2c(-c3c(-c4ccccc4)noc3C)n[nH]c2=S)cc1 | 5% | 4% | 1% | -11% | ? | ?
CCN1C(=O)CSc2ccc(C(=O)NCc3ccccc3OC)cc21 | -20% | 5% | 10µM* | -15% | -20% | 0
CCCCC[C@H](O)/C=C/C=C\C/C=C\CCCCC(=O)O | 2% | . | 0% | 2% | . | .
CCn1c(SCC(=O)c2cc(OC)ccc2OC)nnc1C(C)C | -23% | -16% | 28µM* | -16% | -9%[9.22 µM] | -19
Cc1ccc(N2C(=O)c3cccc4c([N+](=O)[O-])ccc(c34)C2=O)c2cccnc12 | 30% | -37%[10 µM] | . | . | -33%[9.22 µM] | .
COc1cccc([C@H]2Oc3ccc(OC)cc3/C(=N\O[C@@H]3O[C@H](COC(C)=O)[C@H](OC(C)=O)[C@H](OC(C)=O)[C@H]3OC(C)=O)[C@@H]2O)c1 | . | -6%[10 µM] | ? | . | . | .
CCS(=O)(=O)c1ccc2c(c1)N(S(C)(=O)=O)CC(C(=O)NN)O2 (stereo not given) | -3% | . | 0.56µM* | . | 6% | .
NC(C(=O)O)C(c1ccccc1)C(F)F (stereo not given) | 5% | -44%[10 µM] | . | . | -15%[9.22 µM] | .
COc1cccc(CNc2ccc([N+](=O)[O-])c(NCC(=O)O)n2)c1 | 9% | -4%[10 µM] | 5% | . | -10% | .
Cc1ccc(NC(=O)/C=C/c2ccc([N+](=O)[O-])s2)c(C)c1 | 11% | ? | -8% | -18% | 7% | -98*
Cc1c(C(=O)c2ccc(Cl)c([N+](=O)[O-])c2)c2ccccn2c1CCC#N | 2% | 35%[10 µM] | ? | -17% | -4% | 12
CCN(CC)C1=CC2=CC(=C(C#N)C#N)CCC2CC1 (stereo not given) | 25% | -23%[10 µM] | 2.2µM* | -18% | 0.1µM* | -134*
CCCn1c(-c2ccc(F)cc2)n[nH]c1=S | -1% | -9% | ? | ? | 15% | -121*
COc1ccc(C2C3=C(CC(C)(C)CC3=O)OC(N)=C2[N+](=O)[O-])cc1 (stereo not given) | 0% | -3%[10 µM] | 19µM* | -12% | 2% | 37
O=C(CCN1C(=O)C2C3C=CC(C3)C2C1=O)N1CC(=O)N(CCc2ccccc2)C(=O)C1 (stereo not given) | -4% | 2% | ? | 3% | -12% | 15
N#CC(C#N)=C1C=C2C=C(N3CCCCC3)CCC2CC1 (stereo not given) | 63% | . | -10% | -13% | 10µM* | -118*
CC(=O)OC(C)(C)N=Nc1ccc(Br)cc1 | . | 1%[10 µM] | . | . | . | .
COc1ccc(-n2c(SCC(=O)NCCC(C)C)nc3ccsc3c2=O)cc1 | 3% | 17% | 20µM* | ? | 28% | -16
CC1(C)CC(=O)C2=C(C1)N(c1cccnc1)C(N)=C(C#N)C2c1cccs1 (stereo not given) | 29% | . | 22µM* | -26% | -5% | 0
COC(=O)C(N)Cc1ccc(O)c(O)c1 (stereo not given) | -1% | -53% | 3% | 0% | -3% | 8
CCN1c2ccccc2N(C)C1(C)c1ccccc1 (stereo not given) | 8.9µM* | 16%[10 µM] | -7% | -7% | 13µM* | -13
Cc1ccc(NS(=O)(=O)c2cc(NC(=O)c3ccc4c(c3)NC(=O)CS4)ccc2Cl)c(C)c1 | -17% | 11%[10 µM] | 10µM* | . | ? | .
O=C(CSCc1c(Cl)cccc1Cl)NCc1ccco1 | -11% | -9%[1.9 µM] | ? | 8.9µM* | -4% | -15
Cc1ccccc1-c1cc(C(=O)Nc2sc(C)c(C)c2C(N)=O)c2ccccc2n1 | 32% | -55% | ? | 32µM* | ? | 0
SMILES | RGS12 GoLoco inh | HTT cytoprotect | ALDH1A1 block | HPGD inh | HttQ103 aggreg | PNC inhibitor
Cc1c(N2C(=O)/C(=C\C3CC=CCC3)SC2=S)c(=O)n(-c2ccccc2)n1C (stereo not given) | 93% | ? | 1.3µM* | . | -33% | .
NC(=O)c1ccccc1NC(=S)NC(=O)CCc1ccccc1 | -4% | -2%[10 µM] | 13µM* | 28µM* | 27% | -108*
CCN(CC(=O)Nc1ccc(NC(C)=O)cc1)C(=O)COc1ccc(C(=O)c2ccccc2)cc1 | 3% | -3%[10 µM] | -14% | -8% | 3% | -2
CC(=O)OC1CC2C(C)(C)C(=O)[C@@H]3OC3[C@@]2(C)C2CC[C@]3(C)C(=CC(=O)OC3c3ccoc3)[C@]12C (stereo not given in full) | 0% | . | -2% | -2% | . | .
CCOC(=O)C1=C(N)OC2=C(C(=O)CC(C)(C)C2)C1c1ccoc1 (stereo not given) | 0% | 5%[10 µM] | 25µM* | -4% | 8% | 13
O=C(COc1ccc(Br)cc1Cl)NC(=S)N1CCc2ccccc21 | 1% | . | ? | ? | 9% | -18
CC1CC1C(=O)OCc1cc(=O)n2cc(Br)ccc2n1 (stereo not given) | 2% | -28%[0.074 µM] | -14% | -7% | -8% | 26
CCC(C)(C)n1nnnc1C(c1ccccc1)N1CCN(Cc2ccccc2)CC1 (stereo not given) | 12% | 18%[10 µM] | 1% | . | 10%[9.22 µM] | .
NS(=O)(=O)c1cccc(NC(=O)CN2CCc3ccccc32)c1 | 9% | -6% | 7.9µM* | . | -2% | .
Fc1ccc(NC(=S)NC2CCN(Cc3ccccc3)CC2)cc1 | 6% | 21%[10 µM] | 14µM* | . | -17%[9.22 µM] | .
CCCCOc1ccc(C2C(C(=O)c3ccc(C)o3)=C(O)C(=O)N2CC2CCCO2)cc1 (stereo not given) | 15% | -12%[10 µM] | ? | -21% | 5% | 18
CCn1ncc(CNC(=O)CCCSc2nc(-c3ccco3)cc(C(F)(F)F)n2)c1C | 12% | 0%[1.9 µM] | ? | -6% | ? | -24
CC(C)C(C(=O)O)N1C(=O)/C(=C/C=C/c2ccco2)SC1=S (stereo not given) | 37% | -3% | ? | 3.5µM* | -3% | -14
C=CCc1cc(C=O)cc(OC)c1OCc1ccc(C(=O)O)cc1 | 11% | . | 10µM* | . | 10% | .
COc1ccc(NCc2nnc(SCC(=O)N3CCCc4ccccc43)n2C)cc1 | 7% | -30% | 3.2µM* | -13% | 1% | 21
CCN1C(=O)c2cccc3c(S(=O)(=O)Nc4ncccc4C)ccc1c23 | 3% | -26% | 10µM* | -25% | 3% | 33
Nc1cc2c(nc3c4ccccc4c(N)cc3[n+]2-c2cccc3ccccc23)c2ccccc12 (tested in a mixture with another compound) | -48%[14.2 µM] | -20%[10 µM] | ? | -11% | . | .
CC(=O)/C(=N/Nc1cccc(Cl)c1)Sc1nnc(C(O)c2ccccc2)n1-c1ccccc1 (stereo not given) | 3% | -5%[10 µM] | 12% | -13% | -16% | -28
CCOC(=O)c1c(O)[nH]c(=O)c(CC)c1C | 10%[14.2 µM] | -15%[10 µM] | 0%[13.5 µM] | -4% | . | .
